Sampled rows, rich in hits. Any-hit rate of the full collection: about 1.3%.
NR5A2 inv ag: suppresses constitutive activity of human LRH-1; HEK293T StAR-luciferase reporter, LRH-1 transfected, 24 h; inhibition, % at 3.6 µM; 360,000 compounds, 0.13% hits; AID 602396;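 active means inhibition above the mean inhibition of all tested compounds plus 3 SD, cut at about 73% in these data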
Target sequence (O00482 whole entry, looked up): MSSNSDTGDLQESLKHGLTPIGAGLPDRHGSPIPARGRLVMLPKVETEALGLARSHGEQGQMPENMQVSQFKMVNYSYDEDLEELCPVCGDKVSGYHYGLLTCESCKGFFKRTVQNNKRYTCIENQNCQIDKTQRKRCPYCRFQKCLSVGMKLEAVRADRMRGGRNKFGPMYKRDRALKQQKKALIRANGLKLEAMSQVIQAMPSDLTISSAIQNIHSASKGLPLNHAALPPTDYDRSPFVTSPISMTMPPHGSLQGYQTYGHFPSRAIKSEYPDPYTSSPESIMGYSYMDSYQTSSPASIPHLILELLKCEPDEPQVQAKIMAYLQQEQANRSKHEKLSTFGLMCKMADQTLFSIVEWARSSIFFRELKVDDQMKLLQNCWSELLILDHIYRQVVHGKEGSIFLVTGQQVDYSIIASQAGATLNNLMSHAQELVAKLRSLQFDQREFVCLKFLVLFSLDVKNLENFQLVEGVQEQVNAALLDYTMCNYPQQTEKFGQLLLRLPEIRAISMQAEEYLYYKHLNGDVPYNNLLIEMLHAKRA
NCOA1 inh: inhibits human SRC1 coactivator. Q15788. HEK293 GAL4-SRC1 luciferase reporter, luminescence. inhibition, % at 3.6 µM. 360,000 compounds, 0.12% hits. AID 588354;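 active means inhibition above the campaign mean plus 3 SD, with each screening campaign given its own cutoff, cut at about 60% in these data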
NCOA3 inh: inhibitors of human steroid receptor coactivator 3 (SRC3) | AID 588352 | 360,000 compounds, 0.17% hits | inhibition, % at 3.6 µM | HEK293 GAL4-SRC3 luciferase reporter, luminescence | Q9Y6Q9;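 active means inhibition above a per-campaign cutoff, the mean of all compounds plus 3 SD, cut at about 60% in these data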;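 further: higher means less SRC3-driven luciferase light from the GAL4 reporter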
COUP-TFII inh: NR2F2 (human) inhibition, primary screen; 370,000 compounds, 0.7% hits; inhibition, % at 8.6 µM; P24468; HEK293T NGFI-A luciferase reporter, luminescence;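 active means inhibition above a per-plate cutoff, mean inhibition of test wells between control levels plus 3 SD, cut at about 38% in these data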;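 further: cells cotransfected with COUP-TFII expression vector driving the NGFI-A reporter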
SRC2 inh: inhibits human steroid receptor coactivator 2; 370,000 compounds, 0.17% hits; AID 651957; HEK293 GAL4-SRC2 luciferase reporter, luminescence; inhibition, % at 9 µM;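 active means inhibition above the mean inhibition of all tested compounds plus 3 SD, set per campaign, cut at about 52% in these data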
Gli-Sufu block: antagonists of Gli-Sufu signaling | AID 588413 | 340,000 compounds, 0.74% hits | inhibition, % at 5 µM | Sufu-KO-LIGHT fibroblasts, Gli luciferase reporter luminescence;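 active means inhibition above about 55%, limit read from the data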
Gli antag conf: confirmation of Gli-SUFU pathway antagonists; 2,500 compounds, 40% hits; shares compounds with Gli-Sufu block; inhibition, % at 5 µM; Sufu-KO-LIGHT cells, Gli luciferase reporter, luminescence; AID 602428;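 active means mean inhibition at 5 µM reaching about 45%, limit read from the data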
Gli cytotox: cytotoxicity counter-screen for Gli-SUFU antagonists. Sufu-KO-LIGHT cells cytotoxicity, ATP luminescence. cytotoxicity, % at 5 µM. shares compounds with Gli-Sufu block. 2,500 compounds, 32% hits. AID 651994;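 active means mean cytotoxicity at 5 µM above about 25%, limit read from the data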;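 further: cells exposed to compound overnight for roughly 16 to 18 hours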
Wnt3a cs: inhibits Wnt3a reporter, counter-screen for Gli-SUFU antagonists; shares compounds with Gli-Sufu block; Wnt-LIGHT cells, Wnt3a-driven luciferase reporter, luminescence; inhibition, % at 6.25 µM; 2,500 compounds, 20% hits; AID 651995;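 active means mean inhibition above about 25%, limit read from the data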
Hits are given with their value.

How did COCCCNC(=O)C[C@H]1C[C@@]2(C(=O)OC)C(=C[C@H](C3CCCC3)O[C@@H]2C)N(Cc2ccc(Cl)cc2Cl)C1=O do in these assays?
COUP-TFII inh: inactive; SRC2 inh: inactive

Results for COc1cc(NC(=O)C2CCCN(S(=O)(=O)c3ccc(C)c(C)c3)C2)cc(OC)c1 (stereo not drawn) ?
COUP-TFII inh: inactive; SRC2 inh: inactive

Results for CCN1CCN(C(=O)/C=C/c2ccc(OC)cc2)CC1 ?
NR5A2 inv ag: inactive; NCOA1 inh: inactive; NCOA3 inh: inactive; COUP-TFII inh: inactive; SRC2 inh: inactive; Gli-Sufu block: 60; Gli antag conf: inactive; Gli cytotox: 27; Wnt3a cs: inactive

What do the screens show for `CON(c1nc(Cl)nc(N(C)C)n1)S(=O)(=O)c1ccccc1Cl`?
NR5A2 inv ag: inactive; NCOA1 inh: inactive; NCOA3 inh: inactive; COUP-TFII inh: inactive; SRC2 inh: inactive; Gli-Sufu block: 88; Gli antag conf: inactive; Gli cytotox: inactive; Wnt3a cs: inactive

Results for COc1cc(C2C(C#N)=C(N)Oc3cc4c(cc32)OCO4)cc(OC)c1OC (stereo not drawn) ?
NR5A2 inv ag: inactive; NCOA1 inh: inactive; NCOA3 inh: inactive; COUP-TFII inh: inactive; SRC2 inh: inactive; Gli-Sufu block: 58; Gli antag conf: 56; Gli cytotox: 51; Wnt3a cs: inactive

Results for CCOc1ccc(Br)cc1S(=O)(=O)Nc1cccc(S(=O)(=O)Nc2ccccc2C(=O)O)c1 ?
NR5A2 inv ag: inactive; NCOA1 inh: inactive; NCOA3 inh: inactive; COUP-TFII inh: inactive; SRC2 inh: inactive; Gli-Sufu block: 55; Gli antag conf: inactive; Gli cytotox: inactive; Wnt3a cs: inactive

What do the screens show for `Cc1ccc(OCCn2ccnc2)c(C)c1`?
NR5A2 inv ag: inactive; NCOA1 inh: inactive; NCOA3 inh: inactive; COUP-TFII inh: inactive; SRC2 inh: inactive; Gli-Sufu block: inactive

How did O=C(NCc1cccs1)C1CCCN(S(=O)(=O)c2cccc3ccccc23)C1 (stereo not drawn) do in these assays?
COUP-TFII inh: inactive; SRC2 inh: inactive

How did COc1ccc(NC(=O)C2CCN(S(=O)(=O)c3ccc(N4CCCC4=O)cc3)CC2)cc1OC do in these assays?
NR5A2 inv ag: inactive; NCOA1 inh: inactive; NCOA3 inh: inactive; COUP-TFII inh: inactive; SRC2 inh: inactive; Gli-Sufu block: inactive; Gli antag conf: inactive; Gli cytotox: inactive; Wnt3a cs: inactive

Results for S=C1NCCOc2ccccc21 ?
COUP-TFII inh: inactive; SRC2 inh: inactive

Results for CN(CCCS(=O)(=O)[O-])c1ccc(/C=C/c2ccc3ccccc3[n+]2C)cc1 ?
NR5A2 inv ag: inactive; NCOA1 inh: inactive; NCOA3 inh: inactive; COUP-TFII inh: inactive; SRC2 inh: inactive; Gli-Sufu block: inactive

How did O=C(c1nc2ccc(Cl)cn2c1CN1CCC(O)CC1)N1CCc2ccccc2C1 do in these assays?
NR5A2 inv ag: inactive; NCOA1 inh: inactive; NCOA3 inh: inactive; COUP-TFII inh: inactive; SRC2 inh: inactive; Gli-Sufu block: inactive

What do the screens show for `CCOC(=O)N1CCC(N(C(=O)Nc2ccc(Cl)c(Cl)c2)C(C)CC)CC1` (stereo not drawn)?
NR5A2 inv ag: inactive; NCOA1 inh: inactive; NCOA3 inh: inactive; COUP-TFII inh: inactive; SRC2 inh: inactive; Gli-Sufu block: 65; Gli antag conf: inactive; Gli cytotox: inactive; Wnt3a cs: inactive

How did O=C(O)CCCCCN1C(=O)C2CCCCC2C1=O (stereo not drawn) do in these assays?
NR5A2 inv ag: inactive; NCOA1 inh: inactive; NCOA3 inh: inactive; COUP-TFII inh: inactive; SRC2 inh: inactive; Gli-Sufu block: 70; Gli antag conf: inactive; Gli cytotox: inactive; Wnt3a cs: inactive

How did Cc1onc(-c2ccccc2)c1C(=O)NNC(=O)c1ccccc1Br do in these assays?
NR5A2 inv ag: inactive; NCOA1 inh: inactive; NCOA3 inh: inactive; COUP-TFII inh: inactive; SRC2 inh: inactive; Gli-Sufu block: inactive

Results for CC(C)(C)[C@H]1COC(=O)[C@H](NC(=O)OCC2c3ccccc3-c3ccccc32)C/C=C\C[C@@H](CC(=O)N[C@@H](CO)Cc2ccccc2)C(=O)N1 ?
NR5A2 inv ag: inactive; NCOA1 inh: inactive; NCOA3 inh: inactive; COUP-TFII inh: inactive; SRC2 inh: inactive; Gli-Sufu block: 57; Gli antag conf: 51; Gli cytotox: inactive; Wnt3a cs: inactive

What do the screens show for `CC(C)(C)c1ccc(-c2cn(C[C@H](Cc3ccccc3)n3c(=O)c4ccccc4n3Cc3ccno3)nn2)cc1`?
COUP-TFII inh: inactive; SRC2 inh: inactive

What do the screens show for `CC(C)CCNC(=O)C(C)N(Cc1ccc(F)cc1)C(=O)c1ccc(CN2CCOCC2)o1` (stereo not drawn)?
NR5A2 inv ag: inactive; NCOA1 inh: inactive; NCOA3 inh: inactive; COUP-TFII inh: inactive; SRC2 inh: inactive; Gli-Sufu block: inactive

What do the screens show for `COC(=O)c1ccc(S(=O)(=O)N2CCC(NC(=O)Cc3cccc(C)c3)CC2)cc1`?
COUP-TFII inh: inactive; SRC2 inh: inactive

What do the screens show for `COc1ccc(CCN2CC(C(=O)NCCc3ccc(C(F)(F)F)cc3)CCC2=O)cc1` (stereo not drawn)?
NR5A2 inv ag: inactive; NCOA1 inh: inactive; NCOA3 inh: inactive; COUP-TFII inh: inactive; SRC2 inh: inactive; Gli-Sufu block: inactive; Gli antag conf: inactive; Gli cytotox: inactive; Wnt3a cs: inactive

How did COCCn1c(SCC(=O)Nc2cc(C)on2)nc2c(c1=O)SCC2 do in these assays?
NR5A2 inv ag: inactive; NCOA1 inh: inactive; NCOA3 inh: inactive; COUP-TFII inh: inactive; SRC2 inh: inactive; Gli-Sufu block: inactive; Gli antag conf: inactive; Gli cytotox: inactive; Wnt3a cs: inactive

Results for c1ccc(Cc2cnc(N3CCN(Cc4ccc5c(c4)OCCO5)CC3)nc2)cc1 ?
COUP-TFII inh: inactive; SRC2 inh: inactive

How did O=C(NC1CCCc2c1cnn2-c1cc(F)cc(F)c1)c1ccncc1 (stereo not drawn) do in these assays?
NR5A2 inv ag: inactive; NCOA1 inh: inactive; NCOA3 inh: inactive; COUP-TFII inh: inactive; SRC2 inh: inactive; Gli-Sufu block: inactive

What do the screens show for `COc1ccc(N2C(=O)c3ccc(C(=O)OC(C)C)cc3C2=O)cc1`?
NR5A2 inv ag: inactive; NCOA1 inh: inactive; NCOA3 inh: inactive; COUP-TFII inh: inactive; SRC2 inh: inactive; Gli-Sufu block: 91; Gli antag conf: inactive; Gli cytotox: inactive; Wnt3a cs: inactive

What do the screens show for `CCOC(=O)[C@@]12CCCC3=C1N(CCC3)C(=O)[C@H]2CC(=O)N1CCCC1`?
COUP-TFII inh: inactive; SRC2 inh: inactive
